# Bioassay records deposited in PubChem by NMMLSC.
# Hits are enriched below; roughly 2.5% of the tested compounds scored in any of these assays.
# GRK2 inh = inhibitors of human GRK2 displacing RNA aptamer. P25098. bead flow cytometry, FAM-aptamer displacement from GRK2. inhibition of aptamer binding, % at 10 µM. 330,000 compounds, 0.59% hits;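 active = inhibition of aptamer binding above 40%, roughly 3 SD of noise, on plates passing a quality check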;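 also: median bead fluorescence of bound FAM aptamer so fluorescent compounds give negative values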
# Target sequence (P25098 whole entry, looked up): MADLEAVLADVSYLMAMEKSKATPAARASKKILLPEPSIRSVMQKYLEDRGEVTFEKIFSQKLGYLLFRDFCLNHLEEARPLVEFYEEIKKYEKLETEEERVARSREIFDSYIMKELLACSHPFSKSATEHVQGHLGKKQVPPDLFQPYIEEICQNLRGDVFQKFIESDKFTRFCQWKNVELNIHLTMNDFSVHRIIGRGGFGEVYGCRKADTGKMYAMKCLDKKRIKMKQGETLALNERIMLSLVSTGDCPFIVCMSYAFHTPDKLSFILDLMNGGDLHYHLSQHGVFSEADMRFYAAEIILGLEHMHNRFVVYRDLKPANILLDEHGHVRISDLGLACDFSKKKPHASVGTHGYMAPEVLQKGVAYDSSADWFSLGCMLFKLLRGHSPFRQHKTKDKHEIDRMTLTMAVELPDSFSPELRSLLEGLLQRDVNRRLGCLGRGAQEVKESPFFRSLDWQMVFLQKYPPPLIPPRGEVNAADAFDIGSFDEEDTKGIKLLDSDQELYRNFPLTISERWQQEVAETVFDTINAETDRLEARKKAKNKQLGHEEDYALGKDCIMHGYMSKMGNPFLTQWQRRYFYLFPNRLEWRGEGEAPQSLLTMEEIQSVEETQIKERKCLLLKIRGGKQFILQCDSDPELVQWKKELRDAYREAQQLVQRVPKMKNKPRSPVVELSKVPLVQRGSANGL
# MEKK3 PB1 HTS = MEKK3-MEK5 PB1 interaction, increase or decrease. binding response (% of control), % at 10 µM. 290,000 compounds, 1.4% hits. Q99759. bead-based flow cytometry, Alexa488-MEK5 binding to MEKK3; actives lie on both sides; 0 = blocked by unlabeled MEK5, 100 = vehicle. AID 1529;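 active = binding response more than 3 SD above or below the average of its plate-row segment, actives on both sides; inconclusive = wells at one plate position flagged as instrument error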;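 also: Alexa488 bead fluorescence after subtracting the streptavidin-only scavenger bead signal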
# MEKK2 WT-MEK5 = raises or lowers MEK5 binding to wildtype human MEKK2 PB1 domain | bead flow cytometry, Alexa488-MEK5 binding to MEKK2 WT; actives lie on both sides | binding response (% of control), % at 10 µM | Q9Y2U5 | 290,000 compounds, 1.1% hits; in the data active = binding response below about 67% or above about 130%; inconclusive = no clear call, values can overlap the other calls; inactive = in between
# MEKK2mut PB1 HTS = signal of MEK5 binding to mutant human MEKK2 PB1 domain; bead flow cytometry, Alexa488-MEK5 binding to MEKK2 mutant; percent response, % at 10 µM; 290,000 compounds, 0.35% hits; in the data active = percent response above about 24%, passing the limit was not always enough
# GRK2 inh confirm = human GRK2 inhibition confirmation, cherry pick 1. shares compounds with GRK2 inh. bead-bound GRK2, FAM-aptamer displacement, flow cytometry. aptamer displacement, % at 10 µM. 2,000 compounds, 4% hits. AID 504451;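 active = aptamer displacement above 40%, near three times the noise of non-fluorescent compounds, on plates passing quality checks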;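 also: negative values mostly reflect intrinsic compound fluorescence rather than true enhancement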
# Aptamer quench SP = quenches fluorescent RNA aptamer, GRK2 hit artifact | 2,000 tested, under 10 active | shares compounds with GRK2 inh | fluorescence response (% of DMSO), % at 10 µM | AID 504580 | Carboxyfluorescein RNA aptamer on beads, flow cytometry quenching; hits give low values;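 active = compounds that quench the bead-bound fluorescent RNA probe, cutting fluorescence to under half of the solvent control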;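 also: counterscreen run without GRK2 so only probe quenching by compound is measured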
# GRK2 CP2 = human GRK2 inhibition confirmation, cherry pick 2; 360 tested, under 10 active; shares compounds with GRK2 inh; inhibition of aptamer binding, % at 10 µM; bead-bound GRK2, FAM-aptamer displacement, flow cytometry;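 active = inhibition of aptamer binding above 40%, about triple the noise seen with nonglowing compounds, on plates passing quality control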;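 also: negative values mostly come from compounds that fluoresce themselves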
# FAM quench CP2 = aptamer fluorescence quenching in GRK2 counter-screen | shares compounds with GRK2 inh | 360 tested, under 10 active | carboxyfluorescein RNA aptamer beads, flow cytometry quenching; hits give low values | AID 588494 | fluorescence response vs DMSO, % at 10 µM;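 active = response vs DMSO under 50%, meaning signal dropped by over half, treated as fluorescence quencher; inconclusive = no clear call, values can overlap the other calls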;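 also: labelled aptamer on streptavidin beads without GRK2 as a quench counter-screen; 100% = bead fluorescence of DMSO wells and lower means quenching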
# * hit, by the source's call; ? = inconclusive; . = not tested or not shown.
SMILES,GRK2 inh,MEKK3 PB1 HTS,MEKK2 WT-MEK5,MEKK2mut PB1 HTS,GRK2 inh confirm,Aptamer quench SP,others
Cc1cccnc1-n1c(-c2ccccc2)nc2ccccc2c1=O,2.0,98.0,94.0,-1.0,.,.,
CCc1nc2ccc(N3CCN(C)CC3)cc2nc1CC,100.0*,102.0,100.0,-1.0,-2.8,99.1,
Cc1cc(=O)oc2cc(OCC(=O)N3CCN(C(C)c4ccccc4)CC3)c(Cl)cc12 (stereo not drawn),0.0,.,.,.,-23.5,96.1,
CC(C(N)=O)N1CC(c2ccccc2)CC1=O (stereo not drawn),3.0,109.0,110.0,12.0,.,.,
N#Cc1ccccc1NC(=O)CN1CC=C(c2ccccc2)CC1,0.0,102.0,90.0,-4.0,.,.,
Cc1cc(=O)oc2cc(OCC(=O)N3C[C@H]4C[C@@H](C3)c3cccc(=O)n3C4)c(Cl)cc12,3.0,99.0,105.0,3.0,.,.,
O=C(NCc1ccccc1)c1cccn(Cc2ccccc2)c1=O,0.0,105.0,103.0,3.0,.,.,
CCOc1cc(C(=O)N2CCC3(CC2)OCCO3)cc(OCC)c1OCC,62.0*,109.0,107.0,4.0,-1.5,104.8,
CC[C@]12CC[C@H](O)CC1=CCC1C2CC[C@]2(C)C(=O)CCC12 (stereo partly drawn),42.0*,.,.,.,.,.,GRK2 CP2=11.5;FAM quench CP2=101.0
Cc1ccc(-c2nc3ccccc3c(=O)n2-c2ncccc2C)cc1,60.0*,?,?,-20.0,2.2,95.2,
CC(C)(C)C(=O)OCC12CCC(O1)C1(C)C(=O)OCC21 (stereo not drawn),5.0,106.0,99.0,3.0,.,.,
CC(C(N)=O)N1CC(c2ccc(Cl)cc2)CC1=O (stereo not drawn),50.0*,104.0,103.0,6.0,0.9,97.7,
